# PTHR1 ag: qHTS for PTHR1 Agonists: Primary Screen; Parathyroid hormone/parathyroid hormone-related peptide receptor (Homo sapiens), Q03431; HEK293 GP2 PTHR1 cells, GloSensor cAMP luminescence, 1 h; 410,000 tested, 0.075% active; AID 743266, 2014; Potency, µM (top dose mostly 115 µM), actives largely listed as activators; note: nearly all actives have a fitted effect of over 55% in size
# Target sequence (Q03431 whole entry, looked up): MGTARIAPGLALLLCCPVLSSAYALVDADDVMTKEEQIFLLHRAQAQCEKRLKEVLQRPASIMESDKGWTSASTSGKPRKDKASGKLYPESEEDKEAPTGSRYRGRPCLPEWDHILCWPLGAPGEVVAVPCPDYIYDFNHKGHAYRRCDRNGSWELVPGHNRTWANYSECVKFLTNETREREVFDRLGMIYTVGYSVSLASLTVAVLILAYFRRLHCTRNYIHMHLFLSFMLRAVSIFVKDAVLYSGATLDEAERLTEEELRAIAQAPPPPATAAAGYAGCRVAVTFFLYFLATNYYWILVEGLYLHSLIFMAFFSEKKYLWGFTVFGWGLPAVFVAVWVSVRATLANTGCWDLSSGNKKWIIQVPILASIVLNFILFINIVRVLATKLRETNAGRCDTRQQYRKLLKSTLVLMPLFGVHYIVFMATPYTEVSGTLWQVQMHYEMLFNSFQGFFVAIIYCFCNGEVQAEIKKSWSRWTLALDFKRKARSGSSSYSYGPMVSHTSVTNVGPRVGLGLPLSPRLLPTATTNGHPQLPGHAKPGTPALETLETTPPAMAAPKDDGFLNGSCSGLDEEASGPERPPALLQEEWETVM
#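 HEK-293-derived GP2 cells expressing PTHR1 and a GloSensor cAMP reporter, 3,000/well, plated overnight, given luciferin plus IBMX (each 0.5 mM as added) for 1 h at 37 °C, then compound for 1 h at 37 °C. Luminescence was read after 15 min at room temperature.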
# BRCA1 expr act: qHTS Assay to Identify Small Molecule Activators of BRCA1 Expression | 380,000 tested, 1.1% active | Potency, µM (doses to about 46.1 µM), usual class: activators | MCF7-BRCA1-FFLuc reporter, luminescence, 48 h; response scale: scaled: vehicle 0%, 10 µM genistein 100% | AID 624202, 2012; note: nearly all actives have a fitted effect of over 80% in size
#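 Compounds are tested at multiple concentrations on MCF7 BRCA1-luciferase reporter cells seeded at 2000 per well; after 48 h, a single luminescence end-point is taken and curves fitted to the normalized data.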
# B2AR arrestin: qHTS assay of beta-arrestin-biased ligands of beta2-adrenergic receptor | beta-arrestin recruitment to beta2AR, cell-based reporter | Potency, µM (top dose mostly 46.1 µM), hits mostly activators | 330,000 tested, 0.02% active | AID 492947, 2010; note: nearly all actives have a fitted effect of over 65% in size
# D3 antag: qHTS of D3 Dopamine Receptor Antagonist: qHTS | 360,000 tested, 2.5% active | max response, negative = inhibition, % | D3R cells, DiscoveRx beta-arrestin luminescence, antagonist mode; active compounds read low | D(3) dopamine receptor (Homo sapiens), P35462; in the data active = max response below about -50%; inconclusive = no clear call, values can overlap the other calls
#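 Cells expressing the human receptor were seeded at 1500 cells/well, incubated overnight at 37 degrees C in 5% CO2, then exposed to library compounds with dopamine controls for 90 minutes at 37 degrees C before luminescent detection.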
# D3 ag: qHTS of D3 Dopamine Receptor Agonist: qHTS; D3R DiscoveRx beta-arrestin cells, luminescence, 90 min; 410,000 tested, 0.58% active; AID 652048, 2013; max activation, %; D(3) dopamine receptor (Homo sapiens), P35462; in the data active = max activation above about 30%
#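 Agonist-mode cell screen: cells plated at 1500/well and incubated overnight at 37 °C, then exposed to library compounds for 90 min at 37 °C. Detection reagent was added for 30–60 min at room temperature, and luminescence was read.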
# RGS4 inh: Inhibitors of Regulator of G Protein Signaling (RGS) 4: qHTS | Regulator of G-protein signaling 4 (Homo sapiens), P49798 | Transcreener GDP fluorescence polarization, RGS4-accelerated GTP hydrolysis | Potency, µM (top dose mostly 114 µM), most hits filed as inhibitors | 390,000 tested, 0.039% active; note: nearly all actives have a fitted effect of over 75% in size
#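 MLSMR compounds (23 nl, pin-transferred) preincubated 10 min at room temperature with a 500nM (2x) first reagent, then RGS4 at 900nM (2x) plus Transcreener GDP mix added; fluorescence polarization (620/688 nm) read before and after 90 min at 30 °C.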
# A number is an active result; – = inactive; ? = inconclusive; · = not tested or not shown; [ ] = remark or other dose. A selection: hits, their analogues and other compounds. The true share with any hit is near 3.7%. Unless noted, calls come from the whole dose curve; as a rule, active = well fitted curve in the direction sought with a large enough effect; inconclusive = small, poorly fitted or top-dose-only effect, or another doubt; inactive = no such curve, though single readings can be large; an effect the other way counts as inactive or inconclusive.
SMILES,PTHR1 ag,BRCA1 expr act,B2AR arrestin,D3 antag,D3 ag,RGS4 inh
COc1cccc(-c2nc(-c3ccccn3)no2)c1OC,–,4.47µM,–,?,–,–[11.4 µM]
Cc1ccccc1-c1nc(CSc2nc3c(c(=O)[nH]2)CCC3)c(C)o1,–,–,–,–,30,–
N/C(=N\OC(=O)c1cccc(Br)c1)c1ccc([N+](=O)[O-])cc1,–,–,–,–,–,–
CCc1cc(C(=O)N2CCOCC2)c(NC2=NS(=O)(=O)c3ccccc32)s1,–,–,–,-68.9,–,–
O=C(Cn1cnc2ccccc2c1=O)Nc1ccccc1N1CCOCC1,–,–,–,–,–,–
Clc1ccc(-c2nc(CSc3ccccn3)cs2)cc1,–,10µM,·,–,–,·
CCN(Cc1ccccc1)c1cc2c(c3c1ccn3C)C1CCC2C1 (stereo not drawn),–,–,·,-55.1,–,·
Cc1ccc(CNc2ncccc2-c2nc(-c3ccc(Cl)cc3)no2)cc1,–,–,·,·,–,–
COc1ccc(NC(=O)Nc2ccc(F)c(Cl)c2)cc1,–,?,–,–,–,–
CCSc1ncc(Cl)c(C(=O)Nc2sc(C(C)=O)c(C)c2C(=O)OC)n1,–,·,·,·,–,–
COc1ccc(NC(=O)Nc2ccc(Br)cn2)cc1OC,–,?,–,–,–,–
CC(C)[C@@H]1CC2=C(C(=O)OC(C)(C)O2)[C@H](CCc2ccccc2)O1,–,–,·,–,–,·
CC(=O)Nc1ccc(-c2ccnc3c2CC(C)(C(=O)Nc2cccc(OC(F)(F)F)c2)O3)cc1 (stereo not drawn),–,–,·,–,–,·
CC(CN1CCN(c2ccccc2)CC1)c1ccccc1 (stereo not drawn),–,–,–,-64,–,–
COc1cc(C(=O)NC(c2ccc(Cl)cc2)c2cc(Cl)c3cccnc3c2O)cc(OC)c1OC (stereo not drawn),–,·,·,·,–,–
CCCn1cnc2c(SCc3ccccc3F)nc(N)nc21,–,10µM,·,–,–,–
CCOC(=O)C1=NS(=O)(=O)NC(C)=C1,–,–,–,–,–,–
COc1ccccc1CNS(=O)(=O)c1cc(-c2cc(C)no2)ccc1C(C)C,–,–,–,–,–,–[11.4 µM]
O=C(CCN1CCN(c2ccccc2)CC1)NNC(=O)c1cccc2ccccc12,–,–,–,–,52.7,–
O=C(CCNS(=O)(=O)c1ccc(OC(F)(F)F)cc1)N1CCN(C/C=C/c2ccccc2)CC1,–,–,–,–,–,–
CO[C@@H]1[C@@H](O[C@@H]2O[C@H](C)[C@@H](O[C@H]3C[C@@](C)(O)[C@@H](OC(=O)CC(C)C)[C@H](C)O3)[C@H](N(C)C)[C@H]2O)[C@@H](CC=O)C[C@@H](C)C(=O)/C=C/C2OC2C[C@@H](C)OC(=O)C[C@H]1OC(C)=O (stereo partly drawn),·,·,·,·,–,·
O=C(NCc1ccc(Cl)cc1)c1cc(S(=O)(=O)N2CCCCC2)c[nH]1,–,–,–,-54,–,–
C=CCn1c(SCC(=O)Nc2ccc3c(c2)OCO3)nnc1-c1ccccc1,–,–,–,–,–,–
CN(Cc1ccccc1)C(=O)COC(=O)c1ccccc1SCC(=O)N1CCCC1,–,–,–,–,–,–
COc1ccccc1-c1cc(C(=O)N/N=C/c2ccc(C)s2)c2ccccc2n1,–,–,–,–,–,–
SMILES,PTHR1 ag,BRCA1 expr act,B2AR arrestin,D3 antag,D3 ag,RGS4 inh
O=C(Nc1ccc(Cl)cn1)c1cc2c(s1)-c1ccccc1OC2,–,5.6µM,–,–,–,–
O=c1[nH]cccc1-c1nc2ccccc2[nH]1,–,8.91µM,–,–,–,–
CCN(CCO)c1ccc(N=Nc2cc(C)[nH]n2)cc1,–,?,–,-51.6,–,–
Cc1ccc2nc(SCC(=O)c3cc(C)n(C)c3C)[nH]c2c1,–,–,–,–,–,–
COc1ccccc1NC(=O)C(C)OC(=O)C1COc2ccccc2O1 (stereo not drawn),–,–,–,–,–,–
C=CCn1c(O)c(C2=c3ccccc3=NC2=O)s/c1=N/c1nccs1,–,–,–,–,–,–
O=C(NCc1csc(-c2ccccc2)n1)c1ccco1,–,10µM,–,–,–,–
O=C(COC(=O)Cn1[nH]c(=O)c2ccccc2c1=O)NNC(=O)c1ccc(Br)cc1,–,–,–,-118,–,–
COc1ccc(NC(=O)Nc2ccc(Br)c(C)c2)cc1,–,11.2µM,–,–,–,–
CSc1ncc(-c2ccc(Cl)cc2)[nH]1,–,10µM,–,–,–,–
COc1ccccc1NC(=O)Cn1c(=O)n(-c2ccccc2Cl)c(=O)c2sc3ccccc3c21,–,–,·,·,–,–
C[C@@H]1C/C=C/C=C/C=C/C=C/[C@H](O[C@@H]2O[C@H](C)[C@@H](O)[C@H](N)[C@@H]2O)C[C@@H]2O[C@](O)(C[C@@H](O)C[C@H]3O[C@@H]3/C=C/C(=O)O1)C[C@H](O)[C@H]2C(=O)O,·,·,·,·,–,·
CCc1ccc(NC(=O)Cn2c(=O)ccc3cc(S(=O)(=O)N4CCCC4)ccc32)cc1,–,–,·,·,–,–
CCN(CC)CCCNC(=O)c1c(C)oc2ncnc(N3CCOCC3)c12,–,·,·,·,–,–
O=C(CN1C(=O)/C(=C\c2cccc(Cl)c2)Oc2ccccc21)N1CCN(c2ccccn2)CC1,·,·,–,·,·,·
Cc1ccc(S(=O)(=O)N2C[C@H]3[C@H]4C(=O)N(c5ccccc5)C(=O)[C@H]4C[C@H](OC(=O)NCC4CCCCC4)[C@@]3(O)C2)cc1,–,–,·,–,–,·
FCCCOc1ccc(/C=N/OCc2c(Cl)cccc2Cl)cc1,–,–,–,-64.7,–,–
C=CCOc1ccc(/C=N/Nc2ccccn2)cc1OC,–,5µM,–,–,–,–
